Holding throughout (assay): NCI-60 one-dose screen, 48 h (100 = growth as untreated, 0 = no growth, -100 = all killed)
Common to all, as to conditions: 10 µM

In experiment [1] the test system is NCI-H23 lung.
Experiment [2] relates to NCI-H226 lung.
For experiment [3], the system named is NCI-H322M lung.
Experiment [4] deals with HOP-62 NSCLC.
Experiment [5] deals with NCI-H460 lung.
Experiment [6] deals with NCI-H522 lung.
For experiment [7], the system named is A549/ATCC NSCLC.
The subject of experiment [8] is 786-0 renal.
In experiment [9] the test system is COLO 205 colon.
Experiment [10] deals with DU-145 prostate.

Each structure is given as a SMILES string. About 83,000 compounds went through this panel and 20% of them were active in at least one assay; those are over-represented in the sample as a whole.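 For each line, cells grew in 96-well plates with the test compound present at a single concentration for 48 hours.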 Values without a mark were called inactive. Activity calls are given as the source filed them. The calls were made as follows: active = growth percent below 10; inactive = the rest.

On to `CSc1cc(SC)ncn1`, for which the growth is 120% in [1]; 107% in [2]; 105% in [3]; 108% in experiment [4]; 119% in [5]; 100% in experiment [6]. The growth in experiment [7] is 105%; in experiment [8], 103%; in experiment [9], 104%; in experiment [10] it was 115%.

With `C#Cc1ccc(-n2c(/C=C/c3ccc4ccccc4c3)nc3ncccc3c2=O)cc1`, the growth in experiment [1] was 67.5%; in experiment [2], 13.2%; in experiment [3], 71.9%; in [4], 63%; in [5] it was 39%; in experiment [6], 8.75% (active). Besides, the growth was 34% in experiment [7], 54.3% in [8], 26% in experiment [9] and 60.1% in [10].

In the case of `COc1cccc(C(=O)Nc2ccc(CN3CCc4nc5cc(OC)c(OC)cc5cc43)cc2)c1`, the growth in experiment [1] is 56.9%; in experiment [2], 68.4%; in [3], 61.7%; in experiment [4], 81%; in experiment [5] it was 9.4% (active); in experiment [6] it was 42.7%. Also, the growth in experiment [7] is 36.5%; in experiment [8] it was 64.1%; in experiment [9], 44.1%; in experiment [10], 46.1%.

Consider `CN1CCC(CNc2cc(C3(C(=O)Nc4cc(C(=O)Nc5ccc(Cl)c(C(F)(F)F)c5)ccc4F)CC3)ncn2)CC1`, for which the growth in experiment [1] is 44%; in experiment [2], 72.5%; in [3], 39.4%; in experiment [4] it was -47.2% (active); in [5] it was 3.98% (active); in [6], 46.6%. The growth in [7] was 13.4%; in experiment [8], -38.4% (active); in experiment [9], -67.3% (active); in experiment [10], 40.5%.

On to `N=C(N)c1ccc(-c2ccc(-c3cccs3)s2)s1`, for which the growth in experiment [1] is 51.8%; in [2], 74.2%; in experiment [3], -29.8% (active); in [4], -67.4% (active); in [5], -82.2% (active); in [6], -69.5% (active). The growth is -63.2% (active) in experiment [7], -88.6% (active) in experiment [8], -93.8% (active) in experiment [9] and -91.6% (active) in [10].

With `COc1cc(-c2cc(-c3cc4c([nH]c5ccccc54)c(-c4cc(OC)c(OC)c(OC)c4)n3)cc(-c3ccccc3)n2)cc(OC)c1OC`, the growth in [1] was 69.1%; in experiment [2] it was 77%; in experiment [3], 95%; in experiment [4], 78%; in experiment [5], 64.8%; in [6] it was 43.4%. Further, the growth in [7] is 42.8%; in experiment [8], 79.6%; in [9], 84.8%; in experiment [10], 97.5%.

For `COc1cc(NC(=O)CCSc2nc3ccc(C)cc3c(=O)n2Cc2ccccc2)cc(OC)c1OC`, the growth in experiment [1] is 108%; in experiment [2], 27.4%; in experiment [3] it was 71.9%; in experiment [4] it was 9.27% (active); in [5], 48.3%; in experiment [6], 65.2%. Further, the growth is 42.6% in experiment [7], 72.6% in experiment [8], 112% in experiment [9] and 83.6% in experiment [10].

For `CN(C)c1ccc(-c2cc(-c3cccc(NS(C)(=O)=O)c3)nc(N)c2C#N)cc1`, the growth is 21.5% in [1]; 39.6% in [2]; 21.1% in [3]; 44.1% in experiment [4]; 5.32% (active) in experiment [5]; 7.63% (active) in [6]. Moreover, the growth in experiment [7] is 25.9%; in experiment [8], 31%; in experiment [9], -71.2% (active); in experiment [10], -25.5% (active).

On to `Clc1ccc(Nc2ccnc(NCCNc3ccnc4cc(Cl)ccc34)n2)cc1`, for which the growth is 47.6% in experiment [1]; 63.3% in [2]; 20.1% in [3]; 66.7% in experiment [4]; 7.77% (active) in experiment [5]; -34.5% (active) in [6]. The growth in [7] was 10.8%; in [8], -62% (active); in [9], -91% (active); in [10] it was 36%.

Regarding `Nc1nc(Nc2ccccc2)n[nH]1`, the growth in experiment [1] is 94.7%; in [2] it was 96.8%; in experiment [3], 108%; in experiment [4] it was 92.3%; in experiment [5], 108%; in [6], 17.7%. Besides, the growth was 34.8% in [7], 101% in [8], 114% in experiment [9] and 117% in experiment [10].

Regarding `O=C1C(=O)c2ccccc2C(O)=C1CCCc1ccc(C2CCCCCC2)cc1`, the growth in [1] was 23.4%; in [2] it was 37.6%; in experiment [3], 23.7%; in [4] it was 40.8%; in experiment [5] it was 11.6%; in [6], 42%. Besides, the growth in [7] was 22.7%; in experiment [8], 55.7%; in experiment [9] it was 36.5%; in [10], 44%.

`N#CC1=C(Nc2ccccc2Cl)SC(c2ccccc2O)NC1=O` (stereo not given): the growth in experiment [1] was 112%; in experiment [2], 120%; in experiment [3] it was 114%; in experiment [4], 115%; in experiment [5], 121%; in [6], 1.13% (active). The growth is 56.4% in experiment [7], 114% in [8], 121% in experiment [9] and 117% in experiment [10].

As for `Cc1[nH]nc2c1C(c1cnn(C)c1)C(C#N)=C(N)O2` (stereo not given), the growth was 101% in experiment [1]; 105% in experiment [2]; 96.9% in experiment [3]; 97.9% in experiment [4]; 104% in experiment [5]; 80.4% in experiment [6]. The growth in experiment [7] was 96.1%; in experiment [8], 102%; in [9], 114%; in experiment [10], 110%.

On to `CC(C)=NNc1ncnc2c1ncn2C1OC(CO)C(O)C1O` (stereo not given), for which the growth in experiment [1] is 31.7%; in [2], 32%; in experiment [3], -1.85% (active); in experiment [4] it was 7.08% (active); in experiment [5], -2.28% (active); in experiment [6], 14.8%. Further, the growth in experiment [7] was 14.3%; in [8], 35%; in experiment [9], 3.97% (active); in experiment [10], 12.8%.

For the compound `S=c1[nH]ccn1-c1c(Cl)cccc1Cl`, the growth in experiment [1] is 100%; in experiment [2] it was 98.6%; in experiment [3] it was 102%; in experiment [4], 93.5%; in experiment [5], 101%; in experiment [6] it was 11%. Moreover, the growth in experiment [7] is 28.9%; in [8] it was 98.8%; in experiment [9], 115%; in experiment [10], 125%.

`Nc1ncnc2[nH]c(=O)[nH]c12`: the growth was 103% in experiment [1]; 87.7% in [2]; 103% in [3]; 97.9% in experiment [4]; 95.5% in experiment [5]; 105% in experiment [6]. Also, the growth is 118% in [7], 102% in experiment [8], 132% in experiment [9] and 99.5% in experiment [10].

Consider `COc1ccc(OC)c(NC(=O)c2sc3nc4c(cc3c2N)C(=O)CCC4)c1`, for which the growth is 78.5% in [1]; 88.6% in experiment [2]; 75.9% in experiment [3]; 94% in experiment [4]; 37.4% in experiment [5]; 60.6% in [6]. The growth in experiment [7] was 39%; in experiment [8] it was 95.4%; in experiment [9], 34.1%; in [10], 113%.

As for `O=C1/C(=C/c2ccc([N+](=O)[O-])o2)Oc2ccccc21`, the growth in experiment [1] was -8.25% (active); in experiment [2], 23.9%; in [3] it was 91.6%; in [4] it was 62.2%; in [5] it was 31.8%; in experiment [6], -79.6% (active). The growth in experiment [7] is 62.5%; in experiment [8], -38.5% (active); in [9], -66% (active); in experiment [10], -8.6% (active).

On to `COc1cc([C@@H]2c3cc4c(cc3C(Br)[C@H]3COC(=O)[C@H]23)OCO4)cc(OC)c1OC` (stereo not given in full), for which the growth in [1] was 4.09% (active); in experiment [2] it was 97.8%; in [3], 42.2%; in experiment [4] it was -13% (active); in [5] it was -50.8% (active); in experiment [6] it was -46.5% (active). Also, the growth in experiment [7] was -24% (active); in [8] it was 9.16% (active); in experiment [9] it was -88.4% (active); in experiment [10], -82.4% (active).

As to `CCCCC/C=C/C(=O)CCc1ccc(O)c(OC)c1`, the growth is 89.2% in experiment [1]; 87.8% in experiment [2]; 106% in experiment [3]; 107% in experiment [4]; 97.3% in [5]; 60.8% in [6]. Further, the growth in [7] is 82.6%; in experiment [8], 91.1%; in experiment [9], 108%; in experiment [10] it was 76.9%.

Regarding `O=C1OCC2=C1C(c1cccc(Cl)c1)c1cc3c(cc1N2CCO)OCO3` (stereo not given), the growth was 31.7% in [1]; 23.4% in [2]; 42.8% in experiment [3]; 31.4% in experiment [4]; 7.53% (active) in experiment [5]; -19.7% (active) in [6]. The growth in experiment [7] is 27.6%; in [8], 35.7%; in experiment [9], -6.41% (active); in [10], 11%.

For the compound `CC1(C)OC2=C(CC1Br)C(=O)C(=O)c1ccccc12` (stereo not given), the growth is -64.3% (active) in experiment [1]; -6.31% (active) in experiment [2]; 27.1% in [3]; -88.1% (active) in experiment [4]; 3.62% (active) in experiment [5]; -67.6% (active) in [6]. The growth was -39.9% (active) in [7], -40.4% (active) in experiment [8], -87.8% (active) in [9] and -95.1% (active) in experiment [10].

As to `CCN(CC)CCCC(C)Nc1ccc2ccc(Cl)cc2n1` (stereo not given), the growth in experiment [1] was 98.5%; in experiment [2], 93.1%; in [3], 102%; in experiment [4] it was 86.9%; in experiment [5], 102%; in experiment [6], 92%. In addition, the growth in experiment [7] is 98.3%; in [8] it was 93.8%; in [9], 95.7%; in experiment [10] it was 114%.

Turning to `N=C1c2nc3n(c2C(=O)c2nc4n(c21)CCCC4)CCCC3`, the growth in experiment [1] is -70.4% (active); in experiment [2], 57.1%; in experiment [3], 27.7%; in experiment [4], 52.3%; in experiment [5], 4.62% (active); in experiment [6] it was 10.5%. Further, the growth is -30.6% (active) in experiment [7], 89% in experiment [8], -88.6% (active) in experiment [9] and -93.9% (active) in experiment [10].

As to `Cc1cc(O)c(C(C)(C)C)cc1Sc1cc(C(C)(C)C)c(O)cc1C`, the growth was 44.5% in [1]; 84.3% in experiment [2]; 81.6% in experiment [3]; 62% in [4]; 42% in experiment [5]; 48.3% in experiment [6]. The growth in experiment [7] was 35.2%; in experiment [8] it was 79.9%; in experiment [9], 90.7%; in experiment [10], 50%.

As to `COc1ccc2c(c1)N(CCO)C1=C(C(=O)OC1)C2c1cc(OC)c(OC)c(OC)c1` (stereo not given), the growth was 17.4% in experiment [1]; 2.05% (active) in [2]; 17% in experiment [3]; 25.6% in experiment [4]; 0.781% (active) in [5]; -36.1% (active) in experiment [6]. Moreover, the growth in experiment [7] was 13.1%; in [8], 25.3%; in experiment [9], -65.4% (active); in experiment [10], -30.8% (active).

The values above are taken from PubChem BioAssay (NCI).
